RGS4 inhibitor: blocks human RGS4-accelerated GTP hydrolysis; Transcreener GDP fluorescence polarization, RGS4-accelerated GTP hydrolysis; Potency, µM (doses to about 114 µM), inactives show at the top dose activity change, negative = inhibition, hits mostly inhibitors; hit rate 0.039% among 390,000; P49798; AID 504845; further: on the % scale 0 is the no-effect control and ±100 the full control effect; nearly all actives have a fitted effect of over 75% in size
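MLSMR compounds (23 nl, pin-transferred) preincubated 10 min at room temperature with a 500nM (2x) first reagent, then RGS4 at 900nM (2x) plus Transcreener GDP mix added; fluorescence polarization (620/688 nm) read before and after 90 min at 30 °C.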
EPAC2 antag: blocks human EPAC2 exchange factor | Q8WZA2 | AID 720708 | hit rate 0.18% among 360,000 | EPAC2 GEF exchange of Rap1B-BODIPY-GDP, fluorescence | Potency, µM (top dose mostly 114 µM), for the others: at the top dose activity, negative = inhibition, hits mostly inhibitors; further: on the % scale 0 is the no-effect control and ±100 the full control effect; nearly all actives have a fitted effect of over 45% in size
EPAC1 antag: blocks human EPAC1 exchange factor. Potency, µM (series often up to 115 µM), for inactives: at the highest dose activity change, negative = inhibition, actives largely listed as inhibitors. O95398. AID 720709. EPAC1 GEF assay, Rap1b-BODIPY-GDP exchange fluorescence. hit rate 0.14% among 360,000;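 further: plate controls were vehicle for no effect and positive control for full effect; nearly all actives have a fitted effect of over 50% in size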
Target sequence (O95398 whole entry, looked up): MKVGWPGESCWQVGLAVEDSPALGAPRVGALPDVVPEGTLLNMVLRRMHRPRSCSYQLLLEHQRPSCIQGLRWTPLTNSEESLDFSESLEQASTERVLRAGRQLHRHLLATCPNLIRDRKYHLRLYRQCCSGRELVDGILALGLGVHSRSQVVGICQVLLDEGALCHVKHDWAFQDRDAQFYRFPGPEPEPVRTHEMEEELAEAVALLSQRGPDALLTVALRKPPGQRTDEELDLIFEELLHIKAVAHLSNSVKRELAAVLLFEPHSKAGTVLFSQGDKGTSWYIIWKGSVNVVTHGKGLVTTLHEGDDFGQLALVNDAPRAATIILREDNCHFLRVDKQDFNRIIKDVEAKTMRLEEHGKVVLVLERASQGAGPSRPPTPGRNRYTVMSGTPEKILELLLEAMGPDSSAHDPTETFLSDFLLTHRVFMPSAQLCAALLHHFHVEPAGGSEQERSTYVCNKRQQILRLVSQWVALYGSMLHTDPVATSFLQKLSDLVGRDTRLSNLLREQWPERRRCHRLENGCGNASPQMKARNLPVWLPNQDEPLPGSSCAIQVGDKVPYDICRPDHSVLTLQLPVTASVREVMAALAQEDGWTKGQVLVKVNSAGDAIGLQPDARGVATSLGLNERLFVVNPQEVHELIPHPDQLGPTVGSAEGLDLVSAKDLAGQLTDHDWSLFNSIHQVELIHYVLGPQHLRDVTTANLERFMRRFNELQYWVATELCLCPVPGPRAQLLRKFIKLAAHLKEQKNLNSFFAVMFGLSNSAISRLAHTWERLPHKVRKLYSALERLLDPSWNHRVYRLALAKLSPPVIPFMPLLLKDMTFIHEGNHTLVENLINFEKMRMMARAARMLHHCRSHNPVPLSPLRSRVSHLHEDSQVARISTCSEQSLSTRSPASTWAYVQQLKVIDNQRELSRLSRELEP
EPAC1 agonist: EPAC1 (human) agonism. EPAC1 agonist qHTS, biochemical assay; response scale: 100% = response to 6.5 mM cAMP. Potency, µM (series often up to 154 µM), for the others: top-dose activation, hits mostly activators. hit rate 0.073% among 360,000; further: nearly all actives have a fitted effect of over 60% in size
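Multi-concentration qHTS readout: loss of Rap1B-bound BODIPY-GDP fluorescence driven by 100 nM EPAC1 with excess GDP (50 uM), monitored kinetically at room temperature; agonist response expressed relative to 6.5 mM cAMP.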
BRCA1 expr up: BRCA1 expression activation; MCF7-BRCA1-FFLuc reporter, luminescence, 48 h; response scale: scaled: vehicle 0%, 10 µM genistein 100%; Potency, µM (highest dose often 46.1 µM), for the others: at the top dose activation, most hits filed as activators; hit rate 1.1% among 380,000; AID 624202; further: nearly all actives have a fitted effect of over 80% in size
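First, MCF7-BRCA1-FFLuc cells (2000/well) attach for 2 h; next, compounds are pin-added and incubated 48 h at 37 °C; finally, luciferase reagent is added and luminescence read after 15 min.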
EPAC2 ag: EPAC2 (human) agonism | Q8WZA2 | EPAC2 activation, biochemical qHTS; response scale: 100% = 6.5 mM cAMP response | Potency, µM (series often up to 154 µM), for the others: top-dose activation, most hits filed as activators | hit rate 0.079% among 360,000; further: nearly all actives have a fitted effect of over 50% in size
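Readout is BODIPY fluorescence (480 nm excitation, 540 nm emission), which falls as labeled GDP is exchanged off Rap1B. EPAC2 at 100 nM acted on 250 nM RAP1B-BODIPY-GDP with 50 uM GDP present.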
* hit, by the source's call; ? = inconclusive; nt = no result given; [ ] = remark or other dose. Most compounds without a hit are left out; they make up all but 1.3% or so of the library. The call rests on the fitted dose curve; in most records, active means well fitted curve in the direction sought with a large enough effect; inconclusive means small, poorly fitted or top-dose-only effect, or another doubt; inactive means no such curve, though single readings can be large; an effect the other way counts as inactive or inconclusive. Potency means the concentration at half of the fitted maximal effect.

SMILES | RGS4 inhibitor | EPAC2 antag | EPAC1 antag | EPAC1 agonist | BRCA1 expr up | EPAC2 ag
Nn1c(-c2cccs2)nc2sc3c(c2c1=O)CCCC3 | -37% | -2% | -5% | 7% | -1% | 13%
CC(=O)Nc1ccc(C(=O)COC(=O)c2cccs2)c(F)c1 | -7% | ? | -6% | 9% | 14µM* | 7%
C/C(=N\NC(=O)c1csc(C)c1C)c1ccc(C)s1 | 5% | 1% | 1% | 6% | 10µM* | 4%
CCCC1CCc2c(sc(NC(=O)c3cccs3)c2C(N)=O)C1 (configuration not stated) | 20% | 4% | -4% | 0% | 11µM* | -5%
CCOC(=O)[C@H]1[C@H]2COc3ccc(C)cc3[C@@H]2N2C(=O)c3ccc(C)cc3NC(=O)[C@@]12C | 11% | 17% | 10% | ? | -12% | 79µM*
Cc1cc(C(=O)COC(=O)c2ccc(Cl)c(S(N)(=O)=O)c2)c(C)n1CC1CCCO1 (configuration not stated) | -5% | 3% | 11% | -3% | 11µM* | -1%
Cc1ccc(N=Nc2c(C)[nH]n(C(N)=S)c2=O)cc1 | 6% | 22% | 10% | -9% | -12% | 6%
CC(C)(C)NCC(=O)N/N=C/c1ccc(OCc2ccccc2)cc1 | -6% | -1% | 11% | -3% | 10µM* | -2%
O=C(CSc1nnnn1Cc1ccccc1)c1ccccc1 | -19% | 0% | 5% | 0% | 13µM* | 21%
O=c1[nH]cc(NCc2ccccc2)c(=O)[nH]1 | 2% | 0% | -4% | 6% | 31% | 12%
COc1ccc2sc(NC(C)=O)nc2c1 | 6% | -2% | -2% | 4% | ? | -1%
CCc1cc(C(=O)OC)c(NC(=O)c2ccoc2C)s1 | -12% | -1% | -6% | -4% | -29% | 4%
Cc1cc(C)cc(OC(=O)CCN2C(=O)c3ccccc3C2=O)c1 | -13% | -3% | -8% | 29% | 4% | 9%
N=c1ccn(Cc2ccc(F)cc2)cc1 | 22% | 4% | -4% | 0% | -33% | 8%
CCNC(=O)NC(=O)C(C)Sc1nc2cc(C(=O)OC)ccc2c(=O)n1-c1ccccc1 (configuration not stated) | -14% | -4% | 4% | 14% | -29% | -2%
Cc1cc([N+](=O)[O-])ccc1NC(=O)c1csc(C)c1C | -11% | 4% | -2% | -11% | 5µM* | 6%
Cn1c(C(=O)N[C@@H](Cc2ccccc2)C(=O)O)cc2cc(Cl)ccc21 | -4% | -21% | -5% | 5% | -23% | -11%
Cn1c(=O)c(C#N)c(-c2ccc(F)cc2)c2cc(C(=O)c3cc(Cl)cc(Cl)c3O)cnc21 | -14% | 50µM* | ? | -2% | -43% | -3%
O=[N+]([O-])c1ccc2oc(-c3ccccc3)nc2c1 | -16% | 0% | -3% | 1% | 3.2µM* | 1%
O=C(Nc1ccc(NC(=O)C2CC2)cc1)c1cccs1 | 2% | -1% | -12% | -15% | 10µM* | 10%
Cc1cccc(C(=O)N=c2sccn2C)c1[N+](=O)[O-] | 2% | -5% | 17% | 13% | 5µM* | 5%
O=C(COc1ncnc2cc(Cl)ccc12)c1ccc2c(c1)OCCO2 | 4% | -1% | -1% | 3% | 1.8µM* | 1%
Cc1c(C(=O)NCc2ccccn2)sc(=O)n1Cc1ccc(-c2ccccc2)cc1 | nt | -19% | 2% | 8% | 9% | 1%
Cc1ccc(-n2c(C)cc(/C=C3\SC(=O)NC3=O)c2C)cc1 | -39% | 3% | 6% | -1% | ? | 4%
CCCCOP(=O)(c1ccc(N(C)C)cc1)C(O)c1c(Cl)cccc1Cl (configuration not stated) | 13% | -2% | -1% | 0% | -17% | 8%
CCOC(=O)c1cc(S(=O)(=O)NCc2cccc(Cl)c2)[nH]n1 | 3% | nt | nt | nt | nt | nt

Screening results as filed in PubChem BioAssay.
